In PubChem BioAssay AID1159580 (chemical genetic matrix, 2015):
About 2,000 (36%) of roughly 5,500 compounds were called active. Not shown: some 18% with an inconclusive outcome. Rule as the data show it: active = normalized growth mostly below about 0.91 (no sharp cut-off); inconclusive = no clear call, values can overlap the other calls; inactive = mostly above about 0.92. The list shows a part of the results.

Test: chemical genetic growth profiling, strain panel (AID 1159580);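 also: tested at 20 µM; growth read once vehicle control cultures reached saturation at 30 °C; 1 = growth at the plate median or of vehicle wells; lower values mean less growth of the strain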
Settings: S. cerevisiae deletion strains, growth OD

Measured: normalized growth

COc1ccc2c(c1OC)C(=O)O[C@@H]2[C@H]1c2c(cc3c(c2OC)OCO3)CCN1C
inactive: locus YAL040C, strain CLN3, hits give low values 0.984 | locus YCL061C, strain MRC1 (second series), hits give low values 1 | locus YDR150W, strain NUM1, hits give low values 1 | locus YDR363W, strain ESC2, hits give low values 0.998 | locus YER002W, strain NOP16, hits give low values 0.985 | locus YGR229C, strain SMI1, hits give low values 0.998 | locus YJR075W, strain HOC1, hits give low values 1 | locus YMR307W, strain GAS1, hits give low values 0.991 | locus YNL153C, strain GIM3, hits give low values 1.01 | locus YNL175C, strain NOP13, hits give low values 1 | locus YNL197C, strain WHI3, hits give low values 1.01 | locus YNL224C, strain SQS1, hits give low values 1 | locus YNL322C, strain KRE1, hits give low values 0.994 | locus YOR083W, strain WHI5 (second series), hits give low values 1.01 | locus YPL055C, strain LGE1, hits give low values 0.99
